Results: PubChem BioAssay
The source made the active and inactive calls.

Tests used:
[1] = system: Plasmodium falciparum Sir2 (PF13_0152, Sir2A); assay: pfSir2 binders on small-molecule microarrays, primary screen, biochemical, small-molecule microarray, 635 nm fluorescence (AID 1098); conditions: small-molecule microarray binding, fluorescence 635 nm; higher = more signal;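 also: score merges spot fluorescence intensity with its signal-to-noise ratio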
[2] = small-molecule microarray binders of probe aDKK1, primary screen, biochemical, biotinylated probe, 635/667 nm fluorescence (AID 1099); conditions: higher = more signal;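 also: score merges 667nm spot fluorescence with signal to noise across triplicate slides; reference of the scale not given here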
[3] = small-molecule microarray binders of probe aCHRDL2, primary screen, biochemical, biotinylated probe, 635/667 nm fluorescence (AID 1100); conditions: higher = more signal
[4] = splicing luciferase reporter signal modulators, primary screen, spliceosome inhibition project, cell-based, HEK293, splice +/- reporter (AID 1101); conditions: luminescence, 24 h, higher = more signal, called active from +8 up or from −8 down;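 also: HEK293 cells carrying a splicing-competent luciferase reporter gene; test concentration not given here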
[5] = biological target: Fibroblast growth factor 10 (Homo sapiens) (UniProt O15520); assay: FGF10 binders on small-molecule microarrays, primary screen, biochemical, small-molecule microarray, 635 nm fluorescence (AID 1102); conditions: FGF10 binding, fluorescence 635 nm, higher = more signal
[6] = system: glycogen synthase kinase-3 (GSK3A per assay name; protocol says GSK3B); assay: GSK3 binders on small-molecule microarrays, primary screen, biochemical, small-molecule microarray, 635 nm fluorescence, GSK3A (AID 1103); conditions: small-molecule microarray binding, fluorescence 635 nm; higher = more signal; also: the record names both GSK3A and GSK3B
[7] = biological target: Epidermal growth factor receptor (Homo sapiens) (UniProt P00533); assay: EGFR binders on small-molecule microarrays, primary screen, biochemical, small-molecule microarray, 635 nm fluorescence (AID 1104); conditions: EGFR binding, higher = more signal;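 also: score merges 667 nm emission intensity with spot signal to noise over triplicate slides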
[8] = biological target: Follistatin-related protein 3 (Homo sapiens) (UniProt O95633); assay: FSTL3 binders on small-molecule microarrays, primary screen, biochemical, small-molecule microarray, 635 nm fluorescence (AID 1105); conditions: FSTL3 binding, higher = more signal;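 also: score merges emission near 667 nm and signal to noise per printed spot across three slides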
[9] = biological target: Dickkopf-related protein 1 (Homo sapiens) (UniProt O94907); assay: DKK1 binders on small-molecule microarrays, primary screen, biochemical, small-molecule microarray, 635 nm fluorescence scan (AID 1106); conditions: DKK1 binding, higher = more signal;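 also: score merges emission near 667 nm with signal to noise over three replicate slides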
[10] = system: Inhibin beta A chain (activin A); assay: INHBA (activin A) binders on microarrays, primary screen, biochemical, small-molecule microarray, 635 nm fluorescence scan (AID 1107); conditions: small-molecule microarray binding, higher = more signal;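 also: mouse activin A protein probed at 4.33 µg/mL on printed slides; score merges bound-protein fluorescence near 667 nm with spot signal-to-noise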

Epidermal growth factor receptor (Homo sapiens), sequence (P00533 whole entry, looked up): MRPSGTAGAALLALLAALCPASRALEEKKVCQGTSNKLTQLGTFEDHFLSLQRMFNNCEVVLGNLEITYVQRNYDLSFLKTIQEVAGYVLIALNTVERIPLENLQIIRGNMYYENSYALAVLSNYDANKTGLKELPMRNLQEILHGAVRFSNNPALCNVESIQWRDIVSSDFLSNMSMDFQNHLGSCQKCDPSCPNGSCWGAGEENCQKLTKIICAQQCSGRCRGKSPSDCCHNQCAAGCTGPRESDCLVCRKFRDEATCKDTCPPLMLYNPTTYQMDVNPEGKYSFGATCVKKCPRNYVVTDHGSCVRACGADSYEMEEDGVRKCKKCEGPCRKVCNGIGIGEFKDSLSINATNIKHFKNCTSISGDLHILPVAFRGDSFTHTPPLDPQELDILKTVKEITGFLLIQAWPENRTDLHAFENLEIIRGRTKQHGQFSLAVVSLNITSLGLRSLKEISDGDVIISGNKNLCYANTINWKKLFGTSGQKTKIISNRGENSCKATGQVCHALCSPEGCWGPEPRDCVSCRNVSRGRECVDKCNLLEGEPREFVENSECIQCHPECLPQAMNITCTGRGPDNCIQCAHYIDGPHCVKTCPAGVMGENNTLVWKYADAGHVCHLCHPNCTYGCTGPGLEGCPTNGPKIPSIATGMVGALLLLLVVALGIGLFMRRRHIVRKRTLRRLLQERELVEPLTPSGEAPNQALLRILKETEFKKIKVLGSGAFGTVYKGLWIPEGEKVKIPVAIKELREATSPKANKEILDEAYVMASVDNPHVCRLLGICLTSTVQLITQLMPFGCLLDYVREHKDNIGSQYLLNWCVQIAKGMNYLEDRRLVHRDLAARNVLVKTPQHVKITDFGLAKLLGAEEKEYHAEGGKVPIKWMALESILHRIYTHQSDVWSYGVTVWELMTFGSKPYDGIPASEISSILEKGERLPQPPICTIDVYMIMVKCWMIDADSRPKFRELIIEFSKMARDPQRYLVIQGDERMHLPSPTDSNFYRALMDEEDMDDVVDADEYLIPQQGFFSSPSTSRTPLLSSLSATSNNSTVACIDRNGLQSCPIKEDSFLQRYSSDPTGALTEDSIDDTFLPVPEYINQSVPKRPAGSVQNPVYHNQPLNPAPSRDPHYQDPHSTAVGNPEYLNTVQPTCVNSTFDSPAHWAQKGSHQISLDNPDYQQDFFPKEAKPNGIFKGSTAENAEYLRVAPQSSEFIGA
Fibroblast growth factor 10 (Homo sapiens), sequence (O15520 whole entry, looked up): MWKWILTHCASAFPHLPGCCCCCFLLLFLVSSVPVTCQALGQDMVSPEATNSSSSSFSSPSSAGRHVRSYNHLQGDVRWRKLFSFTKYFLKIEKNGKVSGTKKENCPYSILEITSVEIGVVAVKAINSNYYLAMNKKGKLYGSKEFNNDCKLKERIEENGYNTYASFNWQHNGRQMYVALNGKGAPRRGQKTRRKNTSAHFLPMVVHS
Dickkopf-related protein 1 (Homo sapiens), sequence (O94907 whole entry, looked up): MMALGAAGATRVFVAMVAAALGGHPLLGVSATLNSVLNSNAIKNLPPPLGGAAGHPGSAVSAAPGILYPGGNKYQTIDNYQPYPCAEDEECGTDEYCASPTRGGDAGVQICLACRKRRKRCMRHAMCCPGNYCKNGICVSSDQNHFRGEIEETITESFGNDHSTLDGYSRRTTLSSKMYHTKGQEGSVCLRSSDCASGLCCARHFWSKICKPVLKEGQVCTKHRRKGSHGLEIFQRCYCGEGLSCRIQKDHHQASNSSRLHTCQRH
Follistatin-related protein 3 (Homo sapiens), sequence (O95633 whole entry, looked up): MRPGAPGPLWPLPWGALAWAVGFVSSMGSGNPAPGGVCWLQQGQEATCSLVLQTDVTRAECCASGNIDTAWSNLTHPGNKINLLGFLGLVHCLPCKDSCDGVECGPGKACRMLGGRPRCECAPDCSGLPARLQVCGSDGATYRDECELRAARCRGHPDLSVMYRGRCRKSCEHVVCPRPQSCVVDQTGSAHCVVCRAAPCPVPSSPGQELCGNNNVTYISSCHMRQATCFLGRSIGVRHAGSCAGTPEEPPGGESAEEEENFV

| SMILES | composite z-score [1] | composite z-score [2] | composite z-score [3] | z-score [4] | composite z-score [5] | composite z-score [6] | composite z-score [7] | composite z-score [8] | composite z-score [9] | composite z-score [10] |
| --- | --- | --- | --- | --- | --- | --- | --- | --- | --- | --- |
| [N-]=[N+]=NCc1ccccc1C[C@]1(C(=O)NCCN2CCOCC2)N=C(c2ccc(OCCCO)cc2)O[C@H]1c1ccccc1N=[N+]=[N-] | 0.8 | 0.838 | 1.11 | -0.947 (inactive) | 0.636 | 1.15 | 0.294 | 0.504 | -0.233 | 0.819 |
| CC(C)(C)OC(=O)CC[C@@]1(C(=O)O)N=C(c2ccc(OCCCO)cc2)O[C@@H]1c1ccccc1N=[N+]=[N-] | 1.67 | 1.16 | 1.36 | -0.66 (inactive) | 0.991 | 0.357 | -0.288 | -0.153 | -0.169 | 1.33 |
| COc1ccc([Si](C)(C)[C@@H]2[C@@H](CCn3cc([C@H](O)c4ccccc4)nn3)O[C@]3(C(=O)N(Cc4cccc(N5CCOC5=O)c4)c4ccccc43)[C@H]2C)cc1 | -1.35 | -0.231 | 0.658 | 1.7 (inactive) | -1.02 | -1.01 | -0.901 | -0.995 | -1.13 | -0.495 |
| COCCOC(=O)N1C(=O)[C@@]2(c3cc(C#CCNC(N)=O)ccc31)[C@H](c1ccc(OCCO)cc1)N1[C@H](c3ccccc3)[C@H](c3ccccc3)OC(=O)[C@H]1[C@@H]2C(=O)N1CCc2cc(OC)c(OC)cc2C1 | 0.719 | 0.208 | 0.676 | 0.911 (inactive) | 0.921 | 0.0059 | 0.803 | 1.17 | 0.455 | 0.959 |
| Cc1ccc(S[C@]2(C(=O)NCc3ccccc3)CC(=O)N(Cc3ccccc3)[C@@H]2c2ccc(CO)cc2)cc1 | 0.979 | 0.114 | 0.694 | 0.643 (inactive) | -0.173 | -0.789 | -1.22 | -1.01 | -0.799 | -0.317 |
| COC(=O)c1ccc(C(O)C2C=CC3C(=O)N(c4ccccc4)C(=O)C3N2Nc2ccc(C#N)cc2)o1 (stereo not given) | 0.969 | 0.51 | 0.669 | 1.28 (inactive) | 0.989 | 0.137 | 0.219 | 0.311 | -0.0752 | 0.961 |
| C=CCNC(=O)[C@@H]1[C@H]2C(=O)O[C@H](c3ccccc3)[C@H](c3ccccc3)N2[C@H](c2ccc(O)cc2)[C@@]12C(=O)N(C(=O)OCCOC)c1ccccc12 | 1.03 | -0.0262 | 0.421 | -1 (inactive) | 0.796 | 1.02 | -0.405 | 0.638 | -0.232 | -0.188 |
| COCCOC(=O)N1C(=O)[C@@]2(c3ccccc31)[C@H](c1ccc(O)cc1)N1[C@H](c3ccccc3)[C@H](c3ccccc3)OC(=O)[C@H]1[C@@H]2C(=O)N1CCc2cc(OC)c(OC)cc2C1 | 1.25 | 0.203 | 0.404 | -0.832 (inactive) | 1.36 | 0.92 | 0.869 | 1.03 | 0.84 | 0.451 |
| Cc1ccc(S[C@]2(C(=O)O)CC(=O)N(C3Cc4ccccc4C3)[C@@H]2c2ccc(CO)cc2I)cc1 | 0.787 | 0.425 | 1.05 | -0.0201 (inactive) | -0.345 | -0.695 | -1.04 | -0.75 | -0.649 | 1.11 |
| Cc1cc(C)cc(N2C(=O)CS(=O)(=O)C2c2cccc([N+](=O)[O-])c2)c1 (stereo not given) | 0.195 | 0.734 | 0.788 | -0.352 (inactive) | 0.612 | 0.124 | 0.518 | 0.366 | 0.122 | 0.826 |
| CCCN1C(=O)[C@@]2(CCC(=O)OC(C)(C)C)N=C(c3ccc(OCCCO)cc3)O[C@H]2c2ccccc21 | 0.902 | -0.243 | 0.713 | 0.478 (inactive) | 0.9 | 1.22 | 0.246 | 0.874 | 0.242 | 1.03 |
| C=CCC(OC(C)=O)[C@@H]1[C@@H](N(Cc2cccc3ccccc23)C(=O)c2cccc3ccccc23)c2cc(OCCCO)ccc2N1C(=O)c1ccc2ccccc2n1 (stereo not given in full) | -0.0758 | -0.095 | 0.181 | -0.202 (inactive) | 0.635 | 0.0702 | -0.0538 | 0.256 | -0.501 | 1.45 |
| CC(C)NC(=O)[C@@H]1c2ccccc2C(=O)N(Cc2ccccc2Cl)[C@H]1c1ccc(CO)cc1 | 0.284 | 0.0098 | 0.448 | 0.62 (inactive) | -0.584 | 0.0016 | -0.903 | -0.398 | -0.645 | 0.365 |
| O=C1N(CCS(=O)(=O)c2ccccc2)c2ccccc2C[C@@]12COC(c1ccc(OCCCO)cc1)=N2 | 1.51 | 0.957 | 1.12 | -0.651 (inactive) | 0.805 | 1.32 | 0.432 | 1.32 | 0.763 | 1.18 |
| C=CCOC(=O)[C@@H]1[C@H]2C(=O)O[C@H](c3ccccc3)[C@H](c3ccccc3)N2[C@H](c2ccc(OCCOC(=O)[C@@H]3C[C@@H]4C(=O)N[C@@H](Cc5ccccc5)C(=O)N4[C@@H]3c3cccc(OCCO)c3)cc2)[C@@]12C(=O)Nc1ccc(I)cc12 | 1.12 | -0.0053 | -0.0587 | -0.76 (inactive) | 1.21 | 0.954 | 0.934 | 1.1 | 0.991 | 1.06 |
| COc1ccc(CCN2C(=O)[C@@]3(Cc4ccccc42)c2ccccc2C(=O)N(Cc2ccccc2Cl)[C@H]3c2ccc(CO)cc2)cc1 | 1.14 | 0.546 | 0.929 | -0.0194 (inactive) | -0.202 | -1.01 | -1.12 | -0.61 | -0.695 | 0.38 |
| COCCOC(=O)N1C(=O)[C@@]2(c3cc(C#CC4=CCCCC4)ccc31)[C@H](C(=O)NC[C@H](O)c1ccccc1)[C@H]1C(=O)O[C@H](c3ccccc3)[C@H](c3ccccc3)N1[C@@H]2c1ccc(O)cc1 | 1.14 | 0.298 | 0.124 | -1.06 (inactive) | 1.22 | 1.3 | 0.663 | 1.41 | 1.06 | 1.01 |
